Results taken from PubChem BioAssay (Tox21).
“And” between values parts separate entries of the source, which are not always exact repeats. Identical values can stand only once. Inconclusive results are not listed. Where a structure was tested more than once in an assay, its records may differ in their call. The source made the active and inactive calls. Unless noted, calls follow the shape of the dose curve; as a rule, active = well fitted curve in the direction sought with a large enough effect in the repeat runs; inconclusive = weak or mixed curves; inactive = no such curve, though single readings can be large; an effect the other way counts as inactive or inconclusive.

Key:
[1] = qHTS assay to identify small molecule antagonists of the estrogen related receptor (ERR) signaling pathway from Tox21 library (AID 1224848); also: nearly all actives have a fitted effect of over 50% in size; also: potency is read from the fitted curve at half-maximal effect
Method in brief: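 Screening used an ERR reporter line supplied by NTP, exposed for 18 h at 37 C to library compounds delivered in DMSO. Signal was luciferase luminescence developed with ONE-Glo at room temperature for 30 min.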

[2] = qHTS assay to identify small molecule agonists of the estrogen related receptor (ERR) signaling pathway from Tox21 library (AID 1224849; calls by dose curve; also: nearly all actives have a fitted effect of over 15% in size); details: ERR reporter cell line, ONE-Glo luciferase, 18 h
Method in brief: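 ERR cells, 6 h pre-incubation 37 C/5% CO2; cpd in DMSO pinned; 18 h 37 C; ONE-Glo added, 30 min RT; luminescence read. Agonist mode, qHTS.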

[3] = qHTS RealTime-Glo MT Cell Viability Assay in HEK293 cells - 32 hour (AID 1224868); also: nearly all actives have a fitted effect of over 50% in size; also: potency is read from the fitted curve at half-maximal effect
Method in brief: (§1)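 Cells + reagent dispensed (600 cells/well, HEK293) → 5 h at 37 C/5% CO2 → 23 nL compound in DMSO pinned → 40 h at 37 C → luminescence read at 0, 8, 16, 24, 32, 40 h.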

[4] = A CellTox Green Cytotoxicity Assay to monitor cytotoxicity in HEK293 cells - 0 hour (AID 1224869); also: nearly all actives have a fitted effect of over 50% in size
Method in brief: (§2)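 Nonlytic real-time cytotoxicity: HEK293 + CellTox Green reagent plated, 5 h preincubation, pintool compound addition (23 nL in DMSO), 37 C for 40 h, fluorescence measured at successive time points.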

[5] = qHTS RealTime-Glo MT Cell Viability Assay in HepG2 cells - 40 hour (AID 1224870); also: nearly all actives have a fitted effect of over 50% in size
Method in brief: (§3)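 HepG2 cells mixed with RealTime-Glo MT reagents (NanoLuc plus cell-permeant prosubstrate) were seeded at 600 cells/well, incubated 5 h at 37 C/5% CO2, then pinned with compounds in DMSO; nonlytic luminescence tracked viability during 40 h treatment.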

[6] = A CellTox Green Cytotoxicity Assay to monitor cytotoxicity in HEK293 cells - 40 hour (AID 1224871); also: nearly all actives have a fitted effect of over 45% in size
Method in brief: as §2

[7] = qHTS RealTime-Glo MT Cell Viability Assay in HEK293 cells - 16 hour (AID 1224872); also: nearly all actives have a fitted effect of over 50% in size; also: potency is read from the fitted curve at half-maximal effect
Method in brief: as §1

[8] = qHTS RealTime-Glo MT Cell Viability Assay in HepG2 cells - 8 hour (AID 1224873); also: nearly all actives have a fitted effect of over 55% in size
Method in brief: as §3

[9] = qHTS RealTime-Glo MT Cell Viability Assay in HEK293 cells - 40 hour (AID 1224874); details: RealTime-Glo luminescence; max response: stronger effect = lower value; also: nearly all actives have a fitted effect of over 50% in size; also: potency is read from the fitted curve at half-maximal effect
Method in brief: (§4)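 Cells were seeded together with NanoLuc luciferase and a prosubstrate that viable cells reduce to a luciferase substrate. After a 5 h incubation at 37 C/5% CO2, compounds were added and luminescence was measured repeatedly during 40 h of treatment.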

[10] = A CellTox Green Cytotoxicity Assay to monitor cytotoxicity in HEK293 cells - 24 hour (AID 1224875); also: nearly all actives have a fitted effect of over 45% in size
Method in brief: as §2

[11] = A CellTox Green Cytotoxicity Assay to monitor cytotoxicity in HepG2 cells - 16 hour (AID 1224876); also: nearly all actives have a fitted effect of over 45% in size
Method in brief: (§5)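 Read-out is fluorescence of a cyanine dye excluded from live cells that stains DNA of dead HepG2 cells, with signal proportional to cytotoxicity. Plates were read at 0, 8, 16, 24, 32 and 40 h after compound addition.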

[12] = qHTS RealTime-Glo MT Cell Viability Assay in HepG2 cells - 32 hour (AID 1224877); also: nearly all actives have a fitted effect of over 55% in size
Method in brief: (§6)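 Real-time, nonlytic viability: 600 HepG2 cells/well mixed with NanoLuc enzyme plus prosubstrate; 5 h settle, compound (DMSO) added by pintool; luminescence monitored over 40 h at 37 C.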

[13] = A CellTox Green Cytotoxicity Assay to monitor cytotoxicity in HepG2 cells - 24 hour (AID 1224878); also: nearly all actives have a fitted effect of over 45% in size
Method in brief: as §5

[14] = A CellTox Green Cytotoxicity Assay to monitor cytotoxicity in HepG2 cells - 40 hour (AID 1224879); also: nearly all actives have a fitted effect of over 40% in size
Method in brief: as §5

[15] = qHTS RealTime-Glo MT Cell Viability Assay in HEK293 cells - 0 hour (AID 1224880)
Method in brief: as §4

[16] = A CellTox Green Cytotoxicity Assay to monitor cytotoxicity in HEK293 cells - 32 hour (AID 1224881); also: nearly all actives have a fitted effect of over 40% in size
Method in brief: as §2

[17] = A CellTox Green Cytotoxicity Assay to monitor cytotoxicity in HepG2 cells - 0 hour (AID 1224882); also: nearly all actives have a fitted effect of over 35% in size
Method in brief: as §5

[18] = A CellTox Green Cytotoxicity Assay to monitor cytotoxicity in HepG2 cells - 32 hour (AID 1224883); also: nearly all actives have a fitted effect of over 50% in size
Method in brief: as §5

[19] = A CellTox Green Cytotoxicity Assay to monitor cytotoxicity in HEK293 cells - 8 hour (AID 1224884); also: nearly all actives have a fitted effect of over 35% in size
Method in brief: as §2

[20] = qHTS RealTime-Glo MT Cell Viability Assay in HepG2 cells - 24 hour (AID 1224867); also: nearly all actives have a fitted effect of over 50% in size
Method in brief: as §6
% is scaled to controls: 0 for no effect and ±100 for the full control effect.

Fc1ccc(Br)cc1
inactive: Potency [1] | activity change, positive = activation ([2]; at 92.4 µM (top of the series)) -0.613% and 3.34% | Potency [3] | outcome [4] | outcome [5] | Potency [6] | Potency [7] | outcome [8] | max response [9] 11.6% and 0.497% | Potency [10] | Potency [11] | outcome [12] | Potency [13] | Potency [14] | Potency [15] | Potency [16] | outcome [17] | Potency [18] | outcome [19]

c1ccc2c(c1)ccc1ccccc12
active: Potency [1] 47.2 µM and 24.3 µM
inactive: activity change, positive = activation ([2]; at 92.4 µM (top of the series)) -34.9% and -32.3% | outcome [20] | outcome [4] | outcome [5] | Potency [7] | outcome [8] | max response [9] -10.3% | Potency [11] | outcome [12] | Potency [13] | Potency [15] | outcome [17] | Potency [18] | outcome [19]

CC1=C(C)S(=O)(=O)CCS1(=O)=O
inactive: Potency [1] | activity change, positive = activation ([2]; at 92.4 µM (top of the series)) 10.9% | outcome [5] | Potency [6] | Potency [7] | outcome [8] | Potency [10] | Potency [11] | outcome [12] | Potency [13] | Potency [14] | Potency [15] | outcome [17] | Potency [18] | outcome [19]

CN(C)CCCN
inactive: Potency [1] | activity change, positive = activation ([2]; at 92.4 µM (top of the series)) 5.71% and 0.874% | outcome [20] | Potency [3] | outcome [4] | outcome [5] | Potency [6] | Potency [7] | outcome [8] | max response [9] -0.421% and -3.46% | Potency [10] | outcome [12] | Potency [13] | Potency [15] | Potency [16] | outcome [17] | Potency [18] | outcome [19]

O=C(Oc1ccccc1)c1ccccc1
inactive: Potency [1] | activity change, positive = activation ([2]; at 92.4 µM (top of the series)) 4.89% and 5.21% | outcome [20] | outcome [4] | outcome [5] | Potency [6] | Potency [7] | outcome [8] | max response [9] -9.85% and 1.19% | Potency [10] | outcome [12] | Potency [13] | Potency [14] | Potency [15] | Potency [16] | outcome [17] | Potency [18] | outcome [19]

N[C@@H](Cc1cc(I)c(Oc2cc(I)c(O)c(I)c2)c(I)c1)C(=O)O
inactive: Potency [1] | activity change, positive = activation ([2]; at 42.5 µM (top of the series)) -1.09% and 0.396% | outcome [20] | Potency [3] | outcome [5] | Potency [6] | Potency [7] | outcome [8] | max response [9] 12.3% and 0.808% | Potency [10] | Potency [11] | outcome [12] | Potency [13] | Potency [15] | Potency [16] | outcome [17] | Potency [18] | outcome [19]

CSCCC=O
inactive: Potency [1] | activity change, positive = activation ([2]; at 92.4 µM (top of the series)) 9.1% and 4.08% | outcome [20] | outcome [4] | outcome [5] | Potency [6] | Potency [7] | outcome [8] | max response [9] 4.41% and 31% | Potency [10] | outcome [12] | Potency [13] | Potency [15] | outcome [17] | Potency [18] | outcome [19]

Cc1cccc(O)c1
inactive: Potency [1] | activity change, positive = activation ([2]; at 92.4 µM (top of the series)) 8.59% and 2.31% | Potency [3] | outcome [5] | Potency [6] | Potency [7] | outcome [8] | max response [9] 3.75% and 3.48% | Potency [10] | outcome [12] | Potency [13] | Potency [14] | Potency [15] | Potency [16] | outcome [17] | Potency [18] | outcome [19]

COCCCOc1ccnc(CS(=O)c2nc3ccccc3[nH]2)c1C (stereo not given)
10.9 µM (active) and inactive: Potency [7]
active: Potency [9] 9.74 µM
9.74 µM (active) and inactive: Potency [3]
inactive: Potency [1] | activity change, positive = activation ([2]; at 92.4 µM (top of the series)) -25.6% | outcome [20] | outcome [5] | Potency [6] | outcome [8] | max response [9] -13.3% | Potency [10] | Potency [11] | outcome [12] | Potency [13] | Potency [14] | Potency [15] | outcome [17] | Potency [18] | outcome [19]

CCCCCCCCCCCCc1ccccc1
inactive: Potency [1] | activity change, positive = activation ([2]; at 92.4 µM (top of the series)) 9.43% and 1.83% | Potency [3] | outcome [5] | Potency [6] | Potency [7] | outcome [8] | max response [9] 7.72% and -4.38% | Potency [10] | Potency [11] | outcome [12] | Potency [13] | Potency [15] | Potency [16] | outcome [17] | Potency [18] | outcome [19]

O=C1CCC(N2C(=O)c3ccccc3C2=O)C(=O)N1 (stereo not given)
inactive: outcome [20] | Potency [3] | outcome [4] | outcome [5] | Potency [6] | Potency [7] | outcome [8] | max response [9] 7.18% and -6.83% | Potency [10] | Potency [11] | outcome [12] | Potency [13] | Potency [14] | Potency [15] | Potency [16] | outcome [17] | Potency [18] | outcome [19]

O=C(O)c1ccccc1C(c1ccc(O)cc1)c1ccc(O)cc1
inactive: Potency [1] | activity change, positive = activation ([2]; at 92.4 µM (top of the series)) 4.92% and 4.34% | outcome [20] | Potency [3] | outcome [4] | outcome [5] | Potency [6] | Potency [7] | outcome [8] | max response [9] 2.57% and 12.8% | Potency [10] | Potency [11] | outcome [12] | Potency [13] | Potency [14] | Potency [15] | Potency [16] | outcome [17] | Potency [18] | outcome [19]
